Out of some 2,500 compounds screened, about 360 (14%) were called active. The list is a sample of the results. A number with no mark means an inactive call.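 The calls were made as follows: active = signal-lowering compounds whose fitted half-maximal concentration AC50 is no higher than ten times their top tested concentration; inconclusive = flat curve with 30 to 70% inhibition, or poor fit; inactive = flat within 30%, signal increase, or AC50 above limit.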

A word on the AC50: it is the concentration giving half of the maximal activity seen.

The nature of the assay: HRP/luminol detection interference without ALR, dose response, artefact control for ALR inhibitor project, biochemical, luminescence, no ALR or DTT, cherry-pick (AID 540356).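 As to activity change, negative = inhibition: 0% = median of neutral control wells and -100% = median of quercitin 100 µM wells.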 Particulars: HRP/H2O2 luminol luminescence counterscreen; series mostly up to 10 µM; activity change, negative = inhibition: at the top concentration.
Consider `COc1cc(-c2csc(CCn3nc(C)cc3C)n2)cc(OC)c1OC`, for which the “activity change, negative = inhibition” value was -1.1%.

With `COc1cc2c(ccc3cc(OC)c(OC)c(O)c32)cc1O`, the “activity change, negative = inhibition” value is -17%.

On to `CC1C(=O)NN=C1C(=O)N/N=C\c1ccc(O)cc1O` (stereo not given), for which the concentration at half-maximal activity (AC50) was 8.82 µM (active).

On to `S=c1nc(-c2cc(Cl)cc(Cl)c2)[nH][nH]1`, for which the “activity change, negative = inhibition” value was -2.06%.

In the case of `CC(C)c1ccc(NC2CCCN(C(=O)C3=NN(C)C(=O)CC3)C2)cc1` (stereo not given), the “activity change, negative = inhibition” value is -5.77%.

Turning to `COc1cc(CNc2ncc(-c3ccc(Cl)cc3)n2C)cc(OC)c1OC`, the “activity change, negative = inhibition” value was -1.7%.

`O=C(Nc1ccc(N2CCCCC2)cc1)c1cccnc1`: the “activity change, negative = inhibition” value is 0.535%.

Regarding `COc1cc(/C=N/Nc2nc3ccccc3[nH]2)ccc1O`, the AC50 was 8.83 µM (active).

For the molecule `Cc1ccc(Sc2ccc(S(=O)(=O)Nc3ccc(C(=O)O)cc3)cc2)cc1C`, the “activity change, negative = inhibition” value is -7.49%.

In the case of `Cc1ccc(NNC(=O)c2ccno2)cc1Cl`, the AC50 was 0.327 µM (active).

With `COc1ccc2[nH]c(=S)[nH]c2c1`, the “activity change, negative = inhibition” value was -5.52%.

For `CC(C)c1ccc(S(=O)(=O)Nc2ccc(O)c(Sc3ncn[nH]3)c2)cc1`, the AC50 was 9.35 µM (active).

As for `CC(C)c1ccc(NC2CCCN(C(=O)c3cc(C(C)C)nc(N)n3)C2)cc1` (stereo not given), the “activity change, negative = inhibition” value was -1.39%.

For the molecule `O=C(Nc1ccccc1N1CCCC1)c1ccccc1F`, the “activity change, negative = inhibition” value is -1.54%.

On to `NC(=O)c1ccc(CSc2nc3ccccc3s2)cc1`, for which the “activity change, negative = inhibition” value was 2.17%.

As to `c1ccc2c(-c3csc(-c4ccncc4)n3)c[nH]c2c1`, the “activity change, negative = inhibition” value was -10.2%.

For `O=C(CC1CCCC1)N1CCCC(Nc2ccc(F)cc2)C1` (stereo not given), the “activity change, negative = inhibition” value is 0.017%.

Turning to `COc1ccccc1N1CCN(S(=O)(=O)c2cccc(F)c2)CC1`, the “activity change, negative = inhibition” value is -2.52%.

Consider `COc1ccc(NC2CCCN(C(=O)c3cn(C)c4ccccc34)C2)cc1` (stereo not given), for which the “activity change, negative = inhibition” value is -14.7%.

With `COc1ccc(CNc2cc(C)ccc2C)c(OC)c1OC`, the “activity change, negative = inhibition” value was -0.348%.

Take `Nc1ccc2oc(-c3cccs3)nc2c1`: the “activity change, negative = inhibition” value is 0.849%.

As for `c1ccc(NNC2=NCCCCC2)cc1`, the AC50 was 6.06 µM (active).

For the molecule `Cc1cc(C(=O)NNc2ccccc2F)no1`, the AC50 is 8.51 µM (active).

`c1ccc(CNc2ncnc3sc4c(c23)CCCC4)nc1`: the “activity change, negative = inhibition” value was 0.476%.

For `CC(C)NS(=O)(=O)c1ccc2c(c1)NCC2`, the “activity change, negative = inhibition” value was -1.5%.

As to `Cc1cc(C(=O)NNc2ccc(F)cc2F)no1`, the “activity change, negative = inhibition” value is 2.69%.

With `CCCn1cnc2cc(NCc3ccccc3O)ccc21`, the “activity change, negative = inhibition” value is 1.95%.

With `CN(C)c1ccc(CN(C(=O)c2ccccc2Br)C2CCS(=O)(=O)C2)cc1` (stereo not given), the “activity change, negative = inhibition” value was -3.29%.

Turning to `O=C(Cn1cc(C(F)(F)F)ccc1=O)N/N=C/c1ccc(O)cc1`, the “activity change, negative = inhibition” value is -3.05%.

Consider `CCCCCC(=O)N/N=C/c1cc(Br)c(O)c(OC)c1`, for which the “activity change, negative = inhibition” value is -8.81%.

Regarding `O=C(NCCN1CCCc2ccccc21)C1CCC(=O)N(CCc2ccccc2)C1` (stereo not given), the “activity change, negative = inhibition” value was 0.511%.

For `CN(C)c1ccc(C(=O)Nc2nc3c(s2)CCCC3)cc1`, the “activity change, negative = inhibition” value was -0.229%.

In the case of `S=c1[nH]nc(-c2cccc3ccccc23)n1-c1cccnc1`, the “activity change, negative = inhibition” value was -7.05%.

As for `O=C(NNc1cc(Br)c(O)c(Br)c1)c1ccccc1`, the “activity change, negative = inhibition” value is -1.51%.

As for `COc1ccc(NC2c3ccccc3C(=O)N2c2cccnc2)cc1Cl` (stereo not given), the “activity change, negative = inhibition” value was -3.2%.

As to `O=C(NNc1c2ccccc2nc2ccccc12)c1ccccc1O`, the “activity change, negative = inhibition” value was -2.21%.

Consider `CCN(CC)c1ccc(/C=N/NC(=O)CC(C)C)cc1`, for which the “activity change, negative = inhibition” value is -1.9%.

`S=c1nccc(-c2cccs2)[nH]1`: the AC50 was 3.95 µM (active).

Turning to `Cc1ccc(CS(=O)Cc2ccc(C(=O)N3CCN(c4ccccc4)CC3)o2)cc1` (stereo not given), the “activity change, negative = inhibition” value is 0.836%.

For `O=C(O)Cn1cc(C(=S)N2CCCCC2)c2ccccc21`, the “activity change, negative = inhibition” value is -14.5%.

`Fc1ccc(-c2ccnc(=S)[nH]2)cc1`: the AC50 is 2.78 µM (active).

Regarding `Cc1ccc2nc(-c3cccc(N)c3)[nH]c2c1`, the “activity change, negative = inhibition” value is -2.99%.

With `CC(NC(=O)c1ccccc1)C(=O)N/N=C/c1ccc(O)cc1` (stereo not given), the “activity change, negative = inhibition” value was -7.56%.

On to `CCS(=O)(=O)N1Cc2ccccc2CC1C(=O)N1CCN(c2ccccc2)CC1` (stereo not given), for which the “activity change, negative = inhibition” value is 1.97%.

With `COc1ccc(Nc2cccc(Cl)c2)c(C(=O)O)c1`, the “activity change, negative = inhibition” value is -13.4%.

On to `Clc1ccc(-n2nnc(-c3nccs3)n2)cc1Cl`, for which the “activity change, negative = inhibition” value was -1.28%.

With `O=C(Cc1ccc(Cl)cc1)N1CCN(c2ccccc2)CC1`, the “activity change, negative = inhibition” value is -0.387%.

`O=C(O)CCc1ccc(-c2cccs2)n1NC(=O)c1cccs1`: the “activity change, negative = inhibition” value is -2.5%.

As for `COc1ccc(-c2nc(=S)[nH][nH]2)cc1`, the half-maximal activity concentration (AC50) was 2.94 µM (active).

For `COc1cc(-n2c(-c3ccccc3)n[nH]c2=S)c(OC)cc1Cl`, the “activity change, negative = inhibition” value was -5.76%.

Take `COc1cc(/C=N\NC(=O)c2ccc(-c3ccccc3)cc2)cc(OC)c1O`: the “activity change, negative = inhibition” value is -2.4%.

`Nc1ccc2nc(COc3ccccc3)[nH]c2c1`: the “activity change, negative = inhibition” value was -2.37%.

Take `Cc1cc(S(=O)(=O)N2CCN(c3ccccc3O)CC2)c(C)s1`: the “activity change, negative = inhibition” value was -1.49%.

Turning to `C/C(=C\c1ccc(N)cc1)c1nc2ccccc2[nH]1`, the concentration at half-maximal activity (AC50) is 6.64 µM (active).

Regarding `CNc1nnc(CSc2nc3ccccc3s2)s1`, the “activity change, negative = inhibition” value was -0.989%.

For the molecule `COc1cc(/C=N/Nc2nc(=O)[nH]nc2C)ccc1O`, the “activity change, negative = inhibition” value is -6.83%.

As to `NNC(=O)c1cc(-c2ccccc2)sc1N`, the “activity change, negative = inhibition” value is -1.19%.

Consider `O=S(c1ccc2ccccc2c1)c1cnns1` (stereo not given), for which the “activity change, negative = inhibition” value was -1.35%.

Regarding `COc1ccc2nc(N3CCCC3)[nH]c2c1`, the “activity change, negative = inhibition” value is -7.05%.

For the molecule `CCc1ccc(NCc2ccc(OC)c(Cn3ccnc3)c2)cc1`, the “activity change, negative = inhibition” value is 0.244%.

The values above are taken from PubChem BioAssay AID540356 (Broad Institute, 2011).
